Calls of active or inactive are those of the source.

In experiment [1] the test system is Plasmodium falciparum Sir2 (PF13_0152, Sir2A). Put plainly: pfSir2 binders on small-molecule microarrays, primary screen, biochemical, small-molecule microarray, 635 nm fluorescence (AID 1098).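 Also: score merges spot fluorescence intensity with its signal-to-noise ratio.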 The note with it: small-molecule microarray binding, fluorescence 635 nm; higher = more signal.
Experiment [2] can be described thus: small-molecule microarray binders of probe aDKK1, primary screen, biochemical, biotinylated probe, 635/667 nm fluorescence (AID 1099).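 Also: score merges 667nm spot fluorescence with signal to noise across triplicate slides; reference of the scale not given here.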 The settings on record: higher = more signal.
Experiment [3] in a line: small-molecule microarray binders of probe aCHRDL2, primary screen, biochemical, biotinylated probe, 635/667 nm fluorescence (AID 1100). The note with it: higher = more signal.
Experiment [4] in a line: splicing luciferase reporter signal modulators, primary screen, spliceosome inhibition project, cell-based, HEK293, splice +/- reporter (AID 1101).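 Also: HEK293 cells carrying a splicing-competent luciferase reporter gene; test concentration not given here.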 The settings on record: luminescence, 24 h, higher = more signal, called active from +8 up or from −8 down.
The target in experiment [5] is Fibroblast growth factor 10 (Homo sapiens) (UniProt O15520). Briefly: FGF10 binders on small-molecule microarrays, primary screen, biochemical, small-molecule microarray, 635 nm fluorescence (AID 1102). The settings on record: FGF10 binding, fluorescence 635 nm, higher = more signal.
In experiment [6] the test system is glycogen synthase kinase-3 (GSK3A per assay name; protocol says GSK3B). Put plainly: GSK3 binders on small-molecule microarrays, primary screen, biochemical, small-molecule microarray, 635 nm fluorescence, GSK3A (AID 1103). Also: the record names both GSK3A and GSK3B. The settings on record: small-molecule microarray binding, fluorescence 635 nm; higher = more signal.
Experiment [7] concerns the target Epidermal growth factor receptor (Homo sapiens) (UniProt P00533). Briefly: EGFR binders on small-molecule microarrays, primary screen, biochemical, small-molecule microarray, 635 nm fluorescence (AID 1104).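 Also: score merges 667 nm emission intensity with spot signal to noise over triplicate slides.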 The settings on record: EGFR binding, higher = more signal.
Experiment [8] concerns the target Follistatin-related protein 3 (Homo sapiens) (UniProt O95633). Put plainly: FSTL3 binders on small-molecule microarrays, primary screen, biochemical, small-molecule microarray, 635 nm fluorescence (AID 1105).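 Also: score merges emission near 667 nm and signal to noise per printed spot across three slides.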 The note with it: FSTL3 binding, higher = more signal.
For experiment [9], the target named is Dickkopf-related protein 1 (Homo sapiens) (UniProt O94907). Put plainly: DKK1 binders on small-molecule microarrays, primary screen, biochemical, small-molecule microarray, 635 nm fluorescence scan (AID 1106).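 Also: score merges emission near 667 nm with signal to noise over three replicate slides.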 The settings on record: DKK1 binding, higher = more signal.
The subject of experiment [10] is Inhibin beta A chain (activin A). Put plainly: INHBA (activin A) binders on microarrays, primary screen, biochemical, small-molecule microarray, 635 nm fluorescence scan (AID 1107).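 Also: mouse activin A protein probed at 4.33 µg/mL on printed slides; score merges bound-protein fluorescence near 667 nm with spot signal-to-noise.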 The settings on record: small-molecule microarray binding, higher = more signal.

Chain of Fibroblast growth factor 10 (Homo sapiens) (O15520 whole entry, looked up): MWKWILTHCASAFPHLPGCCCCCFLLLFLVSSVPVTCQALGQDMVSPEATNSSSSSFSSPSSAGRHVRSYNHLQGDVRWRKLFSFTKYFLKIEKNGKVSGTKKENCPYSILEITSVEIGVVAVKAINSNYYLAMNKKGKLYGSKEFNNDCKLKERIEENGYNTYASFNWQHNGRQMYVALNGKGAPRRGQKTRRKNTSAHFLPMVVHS
Chain of Follistatin-related protein 3 (Homo sapiens) (O95633 whole entry, looked up): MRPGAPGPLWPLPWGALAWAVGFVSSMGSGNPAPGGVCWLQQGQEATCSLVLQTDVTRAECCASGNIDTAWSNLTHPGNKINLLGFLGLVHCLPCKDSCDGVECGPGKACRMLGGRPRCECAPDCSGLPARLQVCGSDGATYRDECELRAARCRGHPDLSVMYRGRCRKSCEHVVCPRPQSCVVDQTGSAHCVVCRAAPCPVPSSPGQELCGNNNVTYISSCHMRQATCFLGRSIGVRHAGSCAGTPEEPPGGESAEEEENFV
Chain of Epidermal growth factor receptor (Homo sapiens) (P00533 whole entry, looked up): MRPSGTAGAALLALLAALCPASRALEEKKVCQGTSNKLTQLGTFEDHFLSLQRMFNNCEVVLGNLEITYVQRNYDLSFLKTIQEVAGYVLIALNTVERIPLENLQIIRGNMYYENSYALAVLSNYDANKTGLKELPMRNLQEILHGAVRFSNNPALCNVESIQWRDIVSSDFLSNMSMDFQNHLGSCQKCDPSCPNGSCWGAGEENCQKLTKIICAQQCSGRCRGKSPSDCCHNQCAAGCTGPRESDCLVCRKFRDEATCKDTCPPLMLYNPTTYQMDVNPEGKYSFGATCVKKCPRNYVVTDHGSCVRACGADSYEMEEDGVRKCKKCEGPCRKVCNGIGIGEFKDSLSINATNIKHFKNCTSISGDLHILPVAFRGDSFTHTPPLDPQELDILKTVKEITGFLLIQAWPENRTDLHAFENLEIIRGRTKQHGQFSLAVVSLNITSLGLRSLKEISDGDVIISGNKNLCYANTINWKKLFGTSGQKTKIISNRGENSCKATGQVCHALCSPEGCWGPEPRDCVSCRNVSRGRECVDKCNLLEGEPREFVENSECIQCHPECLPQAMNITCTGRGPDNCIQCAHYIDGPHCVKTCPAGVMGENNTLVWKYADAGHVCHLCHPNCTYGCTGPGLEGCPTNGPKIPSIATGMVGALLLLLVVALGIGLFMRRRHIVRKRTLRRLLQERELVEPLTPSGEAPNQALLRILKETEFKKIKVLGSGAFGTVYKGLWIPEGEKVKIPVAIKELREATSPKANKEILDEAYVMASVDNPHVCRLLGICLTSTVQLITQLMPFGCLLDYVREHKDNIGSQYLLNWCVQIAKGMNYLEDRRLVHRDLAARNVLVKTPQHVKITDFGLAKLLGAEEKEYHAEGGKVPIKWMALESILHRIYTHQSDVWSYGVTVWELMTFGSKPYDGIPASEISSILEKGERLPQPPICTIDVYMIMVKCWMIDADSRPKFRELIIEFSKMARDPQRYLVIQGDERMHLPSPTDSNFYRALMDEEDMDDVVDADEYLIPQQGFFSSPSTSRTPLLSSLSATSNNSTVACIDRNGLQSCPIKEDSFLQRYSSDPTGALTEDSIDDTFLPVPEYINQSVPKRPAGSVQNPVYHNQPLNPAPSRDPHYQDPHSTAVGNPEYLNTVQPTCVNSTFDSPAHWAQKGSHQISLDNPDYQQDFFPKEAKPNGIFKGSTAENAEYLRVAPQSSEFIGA
Chain of Dickkopf-related protein 1 (Homo sapiens) (O94907 whole entry, looked up): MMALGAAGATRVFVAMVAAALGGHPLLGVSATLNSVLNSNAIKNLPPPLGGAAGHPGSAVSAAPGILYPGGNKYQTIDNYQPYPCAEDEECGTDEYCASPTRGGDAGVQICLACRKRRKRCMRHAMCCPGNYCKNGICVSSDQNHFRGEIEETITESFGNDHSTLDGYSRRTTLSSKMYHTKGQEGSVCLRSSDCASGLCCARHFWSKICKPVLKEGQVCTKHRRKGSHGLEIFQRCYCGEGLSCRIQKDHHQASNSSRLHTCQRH

Regarding `CN(C)CCCCNC(=O)[C@H]1C[C@H]2C(=O)NCC(=O)N2[C@H]1c1ccc(O)cc1`, the composite z-score in experiment [1] is 0.978; in experiment [2] it was -0.114; in experiment [3] it was 0.0669; in experiment [5], -0.14; in experiment [6], -0.286; in experiment [7], -0.603. The composite z-score was -0.107 in [8], 0.0896 in experiment [9] and -0.0569 in experiment [10]. Besides, the z-score in experiment [4] is -0.127 (inactive).

For `CC(C)C[C@@H]1NC(=O)[C@@H]2C[C@H](C(=O)NCCCCCCNC(=O)CS)[C@H](c3cccc(OCCO)c3)N2C1=O`, the composite z-score in experiment [1] is 1.65; in experiment [2] it was -0.0594; in experiment [3], 0.237; in experiment [5] it was 1.31; in [6] it was 1.29; in experiment [7], 0.876. Moreover, the composite z-score stood at 1.52 in [8], 1.4 in experiment [9] and 0.626 in experiment [10]. The z-score in [4] was -0.356 (inactive).

As to `COCCOC(=O)N1C(=O)[C@@]2(c3ccccc31)[C@H](c1ccc(O)cc1)N1[C@H](c3ccccc3)[C@H](c3ccccc3)OC(=O)[C@H]1[C@@H]2C(=O)N1CCCCCCC1`, the composite z-score stood at 1.81 in experiment [1]; 2.94 in experiment [2]; 1.68 in experiment [3]; 1.39 in experiment [5]; 1.37 in experiment [6]; 1.76 in experiment [7]. In addition, the composite z-score in experiment [8] was found to be 1.69; in experiment [9] it was 2.31; in experiment [10] it was 1.96. Besides, the z-score in experiment [4] was -0.682 (inactive).

Turning to `C=CC[C@]1(C(=O)NCC(O)CO)COC(c2ccc(OCCCO)cc2)=N1` (stereo not given in full), the composite z-score was -0.329 in experiment [1]; 0.787 in experiment [2]; 1.05 in [3]; -0.106 in experiment [5]; 0.0993 in experiment [6]; -1.18 in experiment [7]. Further, the composite z-score is -0.865 in experiment [8], -0.463 in [9] and 1.12 in experiment [10]. Also, the z-score in experiment [4] was 0.2 (inactive).

For `CCCCCC1=C2CNC(Cc3ccccc3)(C(=O)OC)C=C2C(C)C1=O` (stereo not given), the composite z-score in experiment [1] was 0.0442; in experiment [2] it was 0.926; in [3] it was 1.37; in experiment [5], -0.0286; in experiment [6], -1.16; in experiment [7] it was -0.779. In addition, the composite z-score is -0.733 in experiment [8], -1.84 in [9] and 1.47 in [10]. Besides, the z-score in experiment [4] is 73.6 (active).

Regarding `C=CCN1C(=O)[C@]2(O[C@H](CCn3cc([C@H](O)c4ccccc4)nn3)[C@@H]([Si](C)(C)c3ccc(OC)cc3)[C@@H]2C)c2cc(NC(=O)c3ccc(OC)cc3)ccc21`, the composite z-score in experiment [1] was 0.73; in experiment [2] it was -0.125; in experiment [3], 0.349; in [5], 0.028; in [6], -0.131; in experiment [7], 0.108. Also, the composite z-score was found to be 0.527 in [8], 0.598 in experiment [9] and 0.961 in experiment [10]. In experiment [4], the z-score is -0.768 (inactive).

Regarding `C=C(CCCC)/C(=C/C[C@H](OC(C)=O)c1cccc(OCCO)c1)c1cnc2ccccc2c1`, the composite z-score in experiment [1] was 0.989; in [2], -0.149; in experiment [3] it was -0.0497; in [5], -0.252; in experiment [6] it was -0.31; in experiment [7] it was 0.228. In addition, the composite z-score in experiment [8] is 0.234; in [9], 0.0193; in [10] it was 1.83. Besides, the z-score in experiment [4] was -0.142 (inactive).

Turning to `CCOC(=O)C[C@H]1[C@H](OC(=O)Cc2ccc3c(c2)OCO3)[C@@H](NC(=O)Cc2ccc(OC)cc2)c2cc(OCCCO)ccc2N1C(=O)Cc1ccc(OC)cc1`, the composite z-score in experiment [1] is 0.132; in experiment [2], -0.0514; in experiment [3], -0.178; in experiment [5], 0.205; in experiment [6], 0.157; in experiment [7] it was -0.141. Also, the values for the composite z-score in experiment [8], in [9] and in experiment [10] were 0.0597, -0.141 and 0.177, respectively. The z-score in experiment [4] is -2.07 (inactive).

As to `Cc1ccc(S[C@]2(C(=O)NCc3ccccc3)CC(=O)N(Cc3ccccc3C(F)(F)F)[C@@H]2c2ccc(CO)cc2)cc1`, the composite z-score in experiment [1] was 0.537; in [2] it was 0.0191; in experiment [3], 0.984; in [5], -0.915; in experiment [6], -1.13; in experiment [7], -1.22. For the same compound, the figures for the composite z-score in experiment [8], in experiment [9] and in experiment [10] were -1.28, -1.72 and 0.242, respectively. Also, in experiment [4], the z-score is -0.284 (inactive).

Turning to `CC(C)NC(=O)[C@@H]1c2ccccc2C(=O)N(Cc2ccccc2C(F)(F)F)[C@H]1c1ccc(CO)cc1`, the composite z-score was 1.68 in experiment [1]; 1.35 in [2]; 0.218 in experiment [3]; 0.697 in [5]; -0.295 in experiment [6]; -0.08 in experiment [7]. In addition, the results for the composite z-score in experiment [8], in experiment [9] and in experiment [10] were 0.147, -0.393 and -0.349, respectively. Further, in experiment [4], the z-score was 0.438 (inactive).

As to `C=CCOC(=O)[C@@H]1[C@H]2C(=O)O[C@H](c3ccccc3)[C@H](c3ccccc3)N2[C@H](c2ccc(OCCOC(=O)[C@H]3C[C@H]4C(=O)N5CCC[C@H]5C(=O)N4[C@H]3c3cccc(OCCO)c3)cc2)[C@@]12C(=O)Nc1ccc(I)cc12`, the composite z-score in experiment [1] is 1.56; in experiment [2], -0.0777; in experiment [3], 0.0879; in experiment [5], 1.05; in experiment [6] it was 1.24; in [7], 1.08. For the same compound, the results for the composite z-score in experiment [8], in experiment [9] and in experiment [10] were 1.42, 1.06 and -0.0842, respectively. For the same compound, the z-score in [4] was 0.388 (inactive).

Regarding `COC(=O)[C@H](Cc1ccc(O)cc1)N[C@@H](/C=C/C1CC1)[C@H](O)Cc1ccccc1`, the composite z-score is -0.61 in [1]; -0.29 in experiment [2]; -0.33 in experiment [3]; 0.357 in [5]; -0.444 in experiment [6]; -0.074 in experiment [7]. Further, the composite z-score in experiment [8] was -0.119; in [9], 0.14; in experiment [10], -0.322. For the same compound, the z-score in [4] is 1.29 (inactive).

For `C=CCC(OC(C)=O)[C@@H]1[C@@H](N(Cc2cc3ccccc3o2)C(=O)c2cccc3ccccc23)c2cc(OCCCO)ccc2N1C(=O)c1ccc2ccccc2n1` (stereo not given in full), the composite z-score was -0.408 in experiment [1]; 0.749 in experiment [2]; 0.317 in experiment [3]; 0.169 in experiment [5]; 0.0025 in experiment [6]; 0.3 in experiment [7]. The results for the composite z-score in experiment [8], in [9] and in experiment [10] were -0.0659, 0.121 and 1.1, respectively. The z-score in experiment [4] was -0.73 (inactive).

Consider `COc1ccc(C(O)C2C=CC3C(=O)N(C)C(=O)C3N2N(c2ccccc2)c2ccccc2)cc1` (stereo not given), for which the composite z-score was 1.59 in experiment [1]; 0.996 in [2]; 0.93 in [3]; 0.434 in experiment [5]; 0.243 in experiment [6]; -0.0923 in experiment [7]. Besides, the composite z-score in experiment [8] was 0.585; in [9], -0.128; in experiment [10], 1.32. In addition, the z-score in experiment [4] is 1.09 (inactive).

`C=CCC(OC(C)=O)[C@@H]1[C@@H](N(Cc2cccc3ccccc23)C(=O)c2ccc(-c3ccccc3)cc2)c2cc(OCCCO)ccc2N1C(=O)Cc1ccc2ccccc2c1` (stereo not given in full): the composite z-score is -0.121 in [1]; -0.0459 in experiment [2]; 0.428 in experiment [3]; -0.179 in experiment [5]; -0.328 in experiment [6]; -0.0303 in experiment [7]. Also, the composite z-score was 0.228 in experiment [8], -0.624 in experiment [9] and 0.45 in experiment [10]. Also, in experiment [4], the z-score was -1.08 (inactive).
